The whole screen tested about 68,000 compounds, of which about 2,700 (4%) showed an effect of 50% or more. This is one part of a sample in which strong results are shown more often than they occur.
Tested on: Plasmodium berghei
Assay: Screen against P. berghei liver stage (PbLuc), transformed with Luciferase, at 2uM
Assay type: functional, HepG2
Conditions: tested at 2 uM

| Compound | INHIBITION [%] |
| --- | --- |
| O=C(NCCN1CCCCC1=O)C1CCC(=O)N(C2CCCC2)C1 (centres undefined) | 54.29 |
| COc1ccc(OC)c(C2CCN(c3ccc4cc[nH]c4n3)C2)c1 (centres undefined) | 29.98 |
| CCC(O)CNC(=O)c1cc(COc2ccc(OC)cc2Cl)[nH]n1 (centres undefined) | 52.98 |
| CN(C)S(=O)(=O)N1CCC(Oc2ccc(C#N)cn2)CC1 | 31.38 |
| CC(c1nc(C(C)(C)C)no1)N1CCC(N2CCCC2)CC1 (centres undefined) | 4.52 |
| Cc1cccc(N2CC[C@@H]3CN(Cc4csc(C)n4)CCO[C@@H]3C2)n1 | 25.87 |
| Cn1cc(C(=O)Nc2cccc(CCN3CCCC3)c2)ccc1=O | -51.94 |
| CCc1nc2ccccc2c(=O)n1CC1(O)CCN(C(=O)C2CC2)CC1 | 29.89 |
| CC(C)n1ccnc1CN1CCOC(CC2CCCCC2)C1 (centres undefined) | 63.23 |
| CNC(=O)[C@H]1C[C@H]2CN(Cc3cccc(C)c3)C[C@@H]1O2 | 14.09 |
| Cc1c(CN2CCCC(O)C2)[nH]c2ccc(F)cc12 (centres undefined) | -1.51 |
| COc1ccnc(N2CCC(=O)N(CC3CC3)C(C(C)C)C2)n1 (centres undefined) | -61.87 |
| Cc1nc(C)c(C(=O)NCCNc2ncccc2C(F)(F)F)s1 | -90.65 |
| O=C(c1ccco1)N1CCOCC2(C1)CN(c1ccccc1)C(=O)CO2 (centres undefined) | 16.48 |
| CNc1nc(CNC(=O)Nc2cccc(Cl)c2Cl)cs1 | 61.09 |
| c1ccc(OCc2nnn3c2CN(c2ncccn2)CCC3)nc1 | -7.52 |
| Cc1oc(-c2nc(C#N)c(NC(C)(C)C)o2)cc1S(=O)(=O)N1CCCC1 | 58.42 |
| Brc1csc(CNCc2nnc3n2CCC3)c1 | 26.81 |
| CC(=O)c1cc(CC(=O)N2CCN(CCOc3ccccc3)CC2)cs1 | -18.33 |
| O=C(O)c1ccccc1-n1cnc(CN2CCc3ccccc3C2)c1 | 51.03 |
| Cc1nn(C)c2nc(C3CC3)c(Cl)c(C(=O)O)c12 | 52.23 |
| COCC(=O)N1CCC2(CCC(C(=O)N3CCCC3)O2)CC1 (centres undefined) | 41.38 |
| Cc1ccc(NCc2ncc(C(C)(C)C)o2)c(Cl)c1 | -32.82 |
| Cc1cc(S(=O)(=O)Nc2onc(C)c2C)sc1C | 36.28 |
| Cn1ncc2c1CN(Cc1cccnc1)CC2COCC1CC1 (centres undefined) | -12.27 |
| Cc1ccc(CN2CC[C@H]3C[C@H](C(=O)N(C)C)O[C@H]3C2)cc1 | 22.5 |
| Cc1noc(C)c1CN1CC2(CCN(C(=O)c3c[nH]cn3)C2)CC1=O (centres undefined) | 47.35 |

| Compound | INHIBITION [%] |
| --- | --- |
| Cc1cnn(CCNCc2c(C)nn(C)c2Cl)c1 | 56.15 |
| CN1CCC(N(CCc2ccccc2)C(=O)c2ccc(C#N)nc2)CC1 | 31.12 |
| CC(NC(=O)NCCCN1CCc2ccccc2C1)c1nncn1C (centres undefined) | 10.53 |
| CCc1ccc(O)c(C(=O)N2CCN(CC(=O)N(C)C)CC2)c1 | 55.26 |
| CN(Cc1ccco1)C[C@H]1OC[C@@H]2CCN(Cc3nccs3)C[C@@H]21 | -13.27 |
| CC1(C)Cc2nc(C(C)(C)C)ncc2C(NC(=O)CN)C1 (centres undefined) | 21.28 |
| COCCN(Cc1ccc(C)o1)C(=O)Nc1nnc(C(F)F)s1 | -44.8 |
| COc1ccnc(N2CCN(CC(=O)N3CCOCC3)CC2)n1 | -2.9 |
| O=C([C@@H]1C[C@H]2[C@H](CCN2Cc2nccs2)O1)N1CCOCC1 | -16.93 |
| O=C1CC(c2ccccc2)C2(CCN(Cc3nccs3)CC2)N1 (centres undefined) | -4.2 |
| O=C(COc1coc(CN2CCCCC2)cc1=O)NCc1ccccc1 | -11.78 |
| c1cnc(-c2noc(C3CN(Cc4ccc5c(c4)CCO5)C3)n2)nc1 | -17.26 |
| CN(C)c1cc(NCc2cnc3n2CCN(CC2CC2)CC3)ncn1 | 34.04 |
| COCCN1CCN(C(C)C(=O)Nc2ccnn2C(C)C)CC1 (centres undefined) | 23.86 |
| COc1ccccc1OC1CCN(C(=O)CCCn2ccnc2)CC1 | 29.9 |
| Cn1cnc(S(=O)(=O)N2CCO[C@H]3[C@@H](OCC4CC4)CC[C@@H]32)c1 | -6.83 |
| CCn1nc(C)c(CNC(=O)c2nnc3ccc(OC)cc3n2)c1C | 33.58 |
| COc1cccc2c1OCC(C(=O)N(Cc1ccncc1)CC(C)C)C2 (centres undefined) | 17.2 |
| O=C(CCc1cn[nH]c1)N1CCC(C2CCN(c3ncccn3)CC2)C1 (centres undefined) | 45.48 |
| CC(C)n1ccnc1CN1CCOC(CCc2ccccc2)C1 (centres undefined) | 50.32 |
| Cc1cccc(C(=O)Nc2ccc(OC3CCN(C)CC3)cc2)c1 | 11.63 |
| Cc1cccc(N2CCN(C(=O)NC(C)c3nncn3C)CC2)c1C (centres undefined) | 38.76 |
| Cn1cc(CN2CCCN(C(=O)c3ccc4ccccc4n3)CC2)cn1 | 30.05 |
| COc1c(CNCCNC(=O)c2ccccc2)c(C)nn1C | 33.82 |
| O=C(CCNc1ncccn1)N1CCN(c2nccs2)CC1 | 9.41 |
| Nc1nc2c(c(NCc3nccs3)n1)CCN(CC1CCCC1)CC2 | -1.29 |
| CN(C(=O)c1ccc[nH]1)C1CC(=O)N(Cc2ccccc2)C1=O (centres undefined) | 29.91 |

Source: ChEMBL document CHEMBL4513216, “Probing the Open Global Health Chemical Diversity Library for Multistage-Active Starting Points for Next-Generation Antimalarials” (ACS Infect Dis, 2020)
